Compounds with a hit are over-represented: about 2.6% of the library has one in this group of screens.
FLuc inh: blocks Photinus pyralis firefly luciferase activity | purified firefly luciferase, luminescence, 8 min | Potency, µM (highest dose often 57.1 µM), hits mostly inhibitors | hit rate 2.2% among 72,000 | AID 411; also: nearly all actives have a fitted effect of over 40% in size
Target sequence (P08659 whole entry, looked up): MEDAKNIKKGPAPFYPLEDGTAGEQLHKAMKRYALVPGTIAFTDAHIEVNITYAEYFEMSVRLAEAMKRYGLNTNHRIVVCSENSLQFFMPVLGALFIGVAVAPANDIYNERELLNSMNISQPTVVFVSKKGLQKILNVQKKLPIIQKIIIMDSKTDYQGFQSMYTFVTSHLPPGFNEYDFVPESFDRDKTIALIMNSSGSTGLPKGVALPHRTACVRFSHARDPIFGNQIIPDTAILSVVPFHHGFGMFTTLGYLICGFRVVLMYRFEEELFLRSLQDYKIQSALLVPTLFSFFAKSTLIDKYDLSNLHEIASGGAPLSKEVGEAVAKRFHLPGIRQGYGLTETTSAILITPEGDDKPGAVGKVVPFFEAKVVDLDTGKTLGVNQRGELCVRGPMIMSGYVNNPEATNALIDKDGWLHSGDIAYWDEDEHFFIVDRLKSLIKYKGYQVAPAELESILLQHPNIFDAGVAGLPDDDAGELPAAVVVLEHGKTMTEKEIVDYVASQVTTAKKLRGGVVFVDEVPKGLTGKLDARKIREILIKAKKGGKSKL
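Here, luciferase activity is measured as luminescence following an 8 min room-temperature reaction at 10 uM ATP, pH 7.2. Every library sample is titrated.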
p53ts 39C kill: kills p53ts cells at the nonpermissive temperature. H1299-p53A138V viability at 39C, ATP luminescence, 24 h. Potency, µM (doses to about 46.1 µM), actives largely listed as cytotoxic. hit rate 1.5% among 130,000; also: nearly all actives have a fitted effect of over 55% in size
p53ts 32C tox: cytotoxicity in p53ts cells at permissive temperature; H1299-p53A138V at 32C, ATP luminescence viability, 24 h; Potency, µM (top dose mostly 46.1 µM), actives largely listed as cytotoxic; hit rate 0.93% among 130,000; AID 924; also: nearly all actives have a fitted effect of over 55% in size
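H1299-p53 A138V cells (temperature-sensitive p53) exposed 24 h to up to 46 uM compound at 32C, where p53 is wild-type in conformation. Viability read as ATP luminescence and normalised to DMSO and 100 uM tamoxifen. AC50 fitted with the Hill equation.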
Numbers stand for hits; - = inactive; ? = inconclusive; . = not tested or not shown; ! = repeats disagree; [ ] = remark or other dose. Calls follow the shape of the dose curve; as a rule, active = well fitted curve in the direction sought with a large enough effect; inconclusive = small, poorly fitted or top-dose-only effect, or another doubt; inactive = no such curve, though single readings can be large; an effect the other way counts as inactive or inconclusive.

SMILES | FLuc inh | p53ts 39C kill | p53ts 32C tox
CCCOCc1cc(CN2CCN(c3ccccc3OC)CC2)c(O)c2ncccc12 | . | 10µM | 15.8µM
Cc1cc(Nc2cccc(C(F)(F)F)c2)nc2ccc(NC(=O)c3cccnc3)cc12 | . | . | 13µM
CC(C)NC(=S)N/N=C1\CCCCc2ccccc21 | . | - | .
Clc1ccccc1OCc1nc(-c2ccccn2)no1 | 10µM | ? | ?
CCCCOC(=O)c1ccc(-n2nnc3c(sc4nc(C)cc(C)c43)c2=O)cc1 | . | - | -
CCn1c(CC2C(=O)N(C)c3ccc(Br)cc32)nc2ccccc2c1=O (centres undefined) | . | - | -
CNC(=O)c1cc2cc(OC)ccc2oc1=N | - | - | -
Cc1ccc(O)c(C(=O)CC(=O)c2cccc(F)c2)c1 | - | - | -
COc1ccccc1NC(=O)c1ccccc1-c1nc(-c2ccccc2OC)no1 | 16µM | - | ?
CCn1c(=NC(=O)c2ccc3c(c2)OCCO3)sc2c(C)ccc(OC)c21 | . | 10µM | -
CCCn1c2ccccc2c2cnn(CC(=O)NCCc3cc(OC)ccc3OC)c(=O)c21 | . | . | -
CC(=O)c1c(C)nn(C(=O)c2cccs2)c1C | - | - | -
N#C[C@@H](Cc1ccc(O)c(O)c1)C(=O)N1CCc2ccccc21 | - | - | -
COc1ccccc1N1CCN(Cc2cc(COC(C)C)c3cccnc3c2O)CC1 | . | 2.51µM | ?
COc1ccccc1-c1noc(-c2ccccc2C(=O)Nc2ccccc2)n1 | - | - | -
O=C(Cc1ccccc1)Nc1cc(-c2nc3cc(Cl)ccc3o2)ccc1Cl | . | - | -
CCCCC(=O)Oc1ccc2oc(-c3ccc(OC)cc3)cc(=O)c2c1 | . | 6.3µM | ?
COc1ccc(-c2noc(CSc3nnc(C)n3-c3ccc(C)cc3)n2)cc1 | . | - | -
CCN1CCN(c2cc(C)c3cc(NC(=O)Cc4ccc(OC)c(OC)c4)ccc3n2)CC1 | - | - | -
Cc1ccc2oc(=O)c(-c3nc(-c4cccs4)no3)cc2c1 | . | ? | -
Cc1cccc(NC(=O)c2ccc3oc(=O)c(S(=O)(=O)c4ccc(F)cc4)cc3c2)c1C | . | ? | -
CCc1ccc(NC(=O)c2ccc3c(=O)n4nc(Nc5ccccc5C)sc4nc3c2)cc1 | . | ? | 12.6µM
CC(=O)Nc1ccc(NC(=O)c2ccc3c(c2)CCN3S(=O)(=O)c2ccc(C)cc2)cc1 | . | - | -
COC(=O)c1sccc1NC(=O)c1ccc2c(c1)OCO2 | - | - | -
COc1ccc2c(c1)c1c(c(=O)n(-c3ccc(F)c(Cl)c3)c(=O)n1Cc1ccccc1F)n2C | . | - | -
SMILES | FLuc inh | p53ts 39C kill | p53ts 32C tox
O=C(Cn1c(=O)n(-c2ccccc2)c(=O)c2ccc(C(=O)NCc3ccc4c(c3)OCO4)cc21)Nc1ccc(F)cc1 | . | - | -
O=S(=O)(Nc1ccc(-c2ccc(N3CCCC3)nn2)cc1)c1cc(F)ccc1F | . | - | -
C=C(CC1([C@@H](NP(=O)(c2ccccc2)c2ccccc2)[C@H]2C[C@@H]2CCCC)CC1)c1ccccc1 | . | 25µM | -
O=C(Nc1ccc(Cl)cc1)C1CCN(c2nc3ccccc3n3cccc23)CC1 | . | ? | -
COc1ccc(OC)c2[nH]c(=O)c(CCNC(=O)c3cc4ccccc4o3)cc12 | - | ? | 13µM
CC(C)=CCc1c(O)cc2oc(C)cc(=O)c2c1O | . | - | -
Cc1cc(N2CCCCC2)nc2ccc(NC(=O)/C=C/c3ccccc3Cl)cc12 | . | ? | -
CCN(CC)c1ccc2cc(-c3nc4ccccc4n3C)c(=O)oc2c1 | - | - | -
CCOc1ccc(-c2cccc(NS(=O)(=O)c3ccc(C)s3)c2)nn1 | . | - | -
Oc1c(-c2cc(-c3ccco3)[nH]n2)ccc2ccccc12 | 7.9µM | ? | ?
O=C(CCc1ccccc1)NCc1nc2cccnc2n1Cc1ccc(F)cc1 | . | - | -
CCOC(=O)c1[nH]c2c(c1Cc1ccccc1)C(=O)CC(c1ccccc1)C2 (centres undefined) | . | - | -
COc1ccc(-c2nc(C)c(CCNC(=O)C(=O)Nc3cc(C)cc(C)c3)s2)cc1OC | . | - | -
COc1ccc(-c2cn3c4c(sc3n2)CCCC4)cc1 | 0.63µM | 5µM | 6.3µM
O=C(Nc1ccc(C(=O)Oc2ccccc2)c(O)c1)c1ccco1 | 25µM | - | -
COc1cc(SC)ccc1C(=O)Nc1ccon1 | 25µM | ? | ?
COc1cc(CN2CCCCC2)cc2cc(C(=O)O)c(=O)oc12 | -[11.4 µM] | -[9.22 µM] | -[9.22 µM]
CCCC(=O)OCc1cnc(C)c2oc(=O)c(C(=O)Nc3ccc(F)cc3C)cc12 | . | - | -
Cc1sc2ncnc(Sc3nnnn3-c3ccccc3)c2c1C | - | - | ?
CC(=O)Nc1cccc(-c2nc3ccc(NC(C)=O)cc3[nH]2)c1 | 16µM | ? | ?
COc1ccc(NC(=O)c2ccco2)cc1NC(=O)C(C)(C)Oc1ccc(Cl)cc1 | . | - | -
CC(C)(C)OC(=O)N1CCC(c2c(C(=O)NCc3cccs3)cnn2-c2cccc(F)c2)CC1 | . | - | -
O=C(NCc1ccco1)c1ccc2c(c1)N(Cc1c(F)cccc1Cl)C(=O)c1ccccc1S2 | . | - | -
CCOC(=O)c1c(C)[nH]c(C(=O)CSc2ccccc2)c1C | 4µM | ? | ?
Cc1cc(Nc2ccc(C)c(Cl)c2)n2nc(Cc3ccccc3)nc2n1 | . | - | -
SMILES | FLuc inh | p53ts 39C kill | p53ts 32C tox
Cc1cccc(-n2ncc(C(=O)NCc3ccco3)c2C2CCN(C(=O)OC(C)(C)C)CC2)c1 | . | - | -
Nc1nc(CSc2ncn(-c3ccccc3)n2)cs1 | 25.1µM | - | -
O=c1c(CCc2ccccc2)nc2cnc(N3CCNCC3)nc2n1-c1ccccc1 | -[11.4 µM] | - | -
c1ccc(CCc2nc(-c3ccccn3)no2)cc1 | - | - | -
Cc1ccccc1NC(=O)Cn1c(=O)oc2cc(Br)ccc21 | . | - | -
Cc1ccccc1-c1cc(Nc2ccccc2)ncn1 | -[2.29 µM] | - | -
COc1ccc(-c2cc(C(=O)Oc3ccc(C)cc3)c3ccccc3n2)cc1 | . | ? | -
CCOc1ccc(NC(=O)c2c(NC(=O)c3ccccc3Br)sc3c2CCC(C)C3)cc1 (centres undefined) | . | - | -
COc1cccc(-c2cc(=O)c3cc(O)ccc3o2)c1 | -[11.4 µM] | 13µM | ?
O=C(Nc1ccc(F)cc1F)c1ccc(-n2cnc3cccnc32)cc1 | . | - | -
Nc1cc(N)cc(-c2nc3ccccc3[nH]2)c1 | - | - | -
CCCCc1ccc(C(=O)Nc2ccc3nc(N4CCN(CC)CC4)cc(C)c3c2)cc1 | . | 7.9µM | -
O=c1cc(-c2cccc(O)c2)oc2c(O)c(O)ccc12 | -[11.4 µM] | 25µM | ?
O=C(c1ccc2c(c1)OCO2)N1CCN(c2ccccc2)CC1 | - | - | -
CCOC(=O)c1c(S(=O)(=O)N2CCC(C(=O)N3CCN(c4ccc(F)cc4)CC3)CC2)c(C)n(C)c1C | . | - | -
COc1ccccc1-n1nc(-c2ccccc2)c2cnc3cc(C(F)(F)F)ccc3c21 | . | - | -
Oc1c(CN2CCCCC2)cc(COCc2ccccc2)c2cccnc12 | - | - | -
Nc1nonc1-c1noc(COc2ccccc2Cl)n1 | 13µM | - | -
Cc1ccc(-c2nnc(Nc3ccccc3)o2)cc1 | 0.63µM | 3.2µM | 3.2µM
CCC(C)NC(=O)CSc1nc2n[nH]c(C)c2c(=N)n1-c1cc(Cl)ccc1C (centres undefined) | . | 13µM | ?
CN1CCN(c2nc3c(c(=O)n(C)c(=O)n3C)n2C)CC1 | -[11.4 µM] | -[9.22 µM] | -[9.22 µM]
CCOc1cc2[nH]c(=O)n(CCCC(=O)N3CCN(c4ccc(OC)cc4)CC3)c(=O)c2cc1OCC | . | - | -
CCCN(c1ccccc1F)S(=O)(=O)c1ccc2c(c1)C(C)(C)C(=O)N2C | . | - | -
